Compound activity: PubChem BioAssay, National Center for Advancing Translational Sciences (NCATS)
A selection: hits, their analogues and other compounds. The true share with any hit is near 19%.
TDP1 cell CPT: growth inhibition of DT40 Tdp1-/-;hTDP1 cells with camptothecin (screen for TDP1 inhibitors); Potency, µM (series often up to 46.2 µM), most hits filed as inhibitors; 12% of 420,000 active; AID 686979; chicken DT40 Tdp1-/-;hTDP1 cells + 20 nM CPT, ATP luminescence, 48 h; further: nearly all actives have a fitted effect of over 55% in size
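Chicken DT40 Tdp1-/- cells complemented with human TDP1, 400 cells/well, exposed to compounds plus 20 nM camptothecin for at least 48 h at 37 C; viability read as ATP content by CellTiter-Glo luminescence.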
IL1B secr inh: inhibitors of inflammasome signaling (IL-1 beta secretion); 4.7% of 360,000 active; THP-1 LPS/ATP IL-1B secretion, AlphaLISA, 16 h; stronger effect = lower value; AID 743279; activity change, % at 57.5 µM; in the data active means activity change below about -50%; inconclusive means mostly about -30% to -49%
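Secreted IL-1B measured by AlphaLISA bead assay after 16 h compound exposure of THP-1 cells; compounds (final up to 57.5 uM) added 1 h before LPS (250 ng/mL) and ATP (1.25 mM) stimulation; lower signal means less secretion.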
HT1080NT lethal: kills 2HG-producing HT-1080-NT fibrosarcoma cells; Potency, µM (series often up to 46.1 µM), usual class: cytotoxic; HT-1080-NT fibrosarcoma viability, CellTiter-Glo ATP luminescence, 48 h; 1.6% of 360,000 active;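 further: NT is the 2HG producing partner of a matched IDH1 knockdown line; nearly all actives have a fitted effect of over 55% in size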
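Fibrosarcoma NT cells, 750 per well in 5% FBS RPMI, were exposed to compound for 48 hours. Viability: CellTiter-Glo luminescence.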
DT40 TDP1 no CPT: qHTS for Inhibitors of human tyrosyl-DNA phosphodiesterase 1 (TDP1): qHTS in cells in absence of CPT | Potency, µM (titrated, usually from 46.2 µM), usual class: inhibitors | AID 686978, 2013 | DT40 Tdp1-/- hTDP1 cells, no CPT, ATP luminescence, 48 h | 15% of 420,000 active; further: nearly all actives have a fitted effect of over 55% in size
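Readout: luminescence from CellTiter-Glo after 30 min in the dark at RT. Cells: DT40 Tdp1-/- with stable hTDP1, 400/well. Exposure: compounds alone, ≥48 hr, 37 °C.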
HT1080 IDH1KD tx: toxicity to HT-1080 IDH1 knockdown cells (counter line) | HT-1080 IDH1 knockdown viability, ATP luminescence, 48 h | Potency, µM (highest dose often 46.1 µM), actives largely listed as cytotoxic | 2% of 360,000 active | AID 686971
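Viability of IDH1-knockdown HT-1080 fibrosarcoma cells was assessed by CellTiter-Glo after 48 h at 37 °C with titrated compound; concentration-effect curves were classified by fit quality and response size.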
A number is an active result; 0 = inactive; ? = inconclusive; - = no result shown; [ ] = another dose, or the depositor's remark. Unless noted, the call rests on the fitted dose curve; in most records, active means well fitted curve in the direction sought with a large enough effect; inconclusive means small, poorly fitted or top-dose-only effect, or another doubt; inactive means no such curve, though single readings can be large; an effect the other way counts as inactive or inconclusive.

SMILES	TDP1 cell CPT	IL1B secr inh	HT1080NT lethal	DT40 TDP1 no CPT	HT1080 IDH1KD tx
O=[N+]([O-])c1ccc(/C=N/n2c(C3CCCCC3)n[nH]c2=S)cc1	?	0	0	16µM	0
CCOc1cc(C(=O)OCc2cc(=O)n3nc(CC)sc3n2)cc(OCC)c1OCC	18µM	-	-	?	-
Cc1nnc(SCc2nc(-c3ccc(Cl)cc3)no2)n1-c1ccc(F)cc1	?	-	-	26µM	-
CCN1CCN(C(=O)c2cccc(OC3CCN(S(=O)(=O)N(C)C)CC3)c2)CC1	0	0	0	0	0
COc1ccccc1NC(NC(=O)c1cccnc1)C(Cl)(Cl)Cl (configuration not stated)	?	0	0	0	0
Cc1cnn(C(=S)NCc2ccco2)c1	18µM	0	0	?	0
Cc1ccc(SCc2c(-c3ccccc3)nn(C)c2Cl)cc1	?	0	0	16µM	0
Nc1ncnc2c1ncn2[C@@H]1O[C@H](COS(=O)(=O)O)[C@@H](O)[C@H]1O	?	0	0	18µM	0
Cc1cc(C)cc(-n2c(SC(C)C(=O)NCc3ccc4c(c3)OCO4)nc3ccccc3c2=O)c1 (configuration not stated)	13µM	0	0	15µM	0
CCC(C)(C)NC(=O)c1cc(C(=O)OC)cc([N+](=O)[O-])c1	0	0	0	0	0
Cc1ccc(S(=O)(=O)N2CCN(c3ncnc4sccc34)CC2)cc1	7.3µM	0	0	3.3µM	0
Oc1c(CN2CCCCC2)cc(Br)c2cccnc12	5.2µM	0	?	5.2µM	?
CN(Cc1cccc(F)c1)C(=O)c1cccc(S(=O)(=O)N2CCN(Cc3ccccc3)CC2)c1	?	0	0	?	0
Cc1ccc(CNC(=O)CN(C)S(=O)(=O)c2cccc3cccnc23)cc1	0	0	0	0	0
CCCCNC(=O)c1cc2c(=O)n(CC)c3ccccc3c2s1	?	0	0	23µM	?
COc1cc(/C=C/c2cccc[n+]2C)ccc1OCC(=O)Nc1cccc(Cl)c1	0	-71	0	18µM	0
CN(C(=O)c1ccc2c(c1)N(Cc1ccccc1F)C(=O)c1ccccc1S2)C1CCCCC1	?	-	-	23µM	-
COc1ccccc1NC(=O)N(Cc1ccc2c(c1)OCO2)Cc1nc2ccccc2c(=O)[nH]1	18µM	0	0	13µM	0
CSCCC(NS(=O)(=O)c1ccc(Cl)cc1)C(=O)OCC(=O)N1CCCc2ccccc21 (configuration not stated)	23µM	0	0	18µM	0
COc1cc(N(C(=O)Cc2cccs2)C(C(=O)NC2CCCCC2)c2cccc(OC)c2OC)ccc1-n1cnnn1 (configuration not stated)	11.6µM	0	0	25.9µM	0
COC(=O)c1scc(-c2ccc(C)cc2)c1S(=O)(=O)N1CCN(c2ccc(F)cc2)CC1	8.2µM	-	-	1.84µM	-
CCCCn1nnnc1C(c1ccccc1)N1CCN(c2ccccc2)CC1 (configuration not stated)	?	0	0	?	0
N#Cc1ccc(-c2nc3c4ccccc4ccn3c2CC2CCCCC2)cc1	0	0	0	0	0
COc1ccc(Cc2n[nH]c(=S)n2C)cc1Br	0	-68	0	0	0
Cc1cc(-c2csc3ncnc(N4CCN(C)CC4)c23)cc(C)c1C	0	0	0	?	0
SMILES	TDP1 cell CPT	IL1B secr inh	HT1080NT lethal	DT40 TDP1 no CPT	HT1080 IDH1KD tx
Nc1c2c(nc3sc4c(c13)CCCC4)CCCCCC2	?	0	0	13µM	0
CCCNC(=O)c1ccccc1SCc1c(C)noc1C	0	0	0	0	0
COc1ccc(C(=O)Nc2ccncc2)cc1[N+](=O)[O-]	0	-79.0	0	0	0
CCOC(=O)c1c(C)[nH]c(CCC(=O)NCc2ccc(F)cc2)c1C	0	-	-	?	-
CCOc1ccc(-c2cc3c(=O)n(CC(=O)NCc4ccc(F)cc4)ccn3n2)cc1	0	-	-	0	-
Cc1ccc(CNC(=O)CN2C(=O)C3(SCC(=O)N3c3ccc(F)c(F)c3)c3ccccc32)cc1 (configuration not stated)	0	-	-	?	-
O=C(O)c1cc2c(N3CCC(Cc4ccccc4)CC3)ncnc2s1	0	0	0	0	0
ClCc1nnc(-c2cc3c(s2)CCCC3)o1	10µM	-105	?	16µM	?
COc1ccc(N(CC(=O)N2CCc3ccccc3C2)S(=O)(=O)c2c(C)nn(C)c2C)cc1	0	0	0	?	0
CCOC(=O)CNC(=O)C1Cc2ccccc2CN1S(=O)(=O)c1cccs1 (configuration not stated)	0	0	0	0	0
O=C(Nc1ccccc1)Nc1n[nH]c2nnc(-c3ccccc3)c(-c3ccccc3)c12	?	0	?	16.4µM	?
CCc1nnc(NC(=O)Cc2ccc(OC)cc2)s1	0	0	0	0	0
CS(=O)(=O)c1ccc(C(=O)Nc2nc(-c3ccco3)c(-c3ccco3)s2)cc1	?	?	0	20.6µM	0
COc1ccccc1CCn1c(=O)c(C)nc2cncnc21	0	-	-	?	-
NCCn1c(=O)c(CCc2ccccc2)nc2cncnc21	0	-	-	0	-
COCC(=O)Nc1cc(C(=O)N2CCSCC2)cc2nc(-c3ccccc3)n(C)c12	0	-	-	0	-
CC(C)c1ccc(COc2ccc(C(=O)N3CCOCC3)cc2)cc1	?	0	0	23µM	0
CCOc1ccccc1C(=O)NC1(C(F)(F)F)C(=O)Nc2c1c(=O)[nH]c(=O)n2-c1ccccc1 (configuration not stated)	0	-	-	0	-
CN1N/C(=C\c2ccccc2)N=C2C(=O)N(C)C(=O)N=C21	1.4µM	-	-	?	-
CCCCN(C(=O)CSc1nnc(-c2ccc(OC)cc2)n1CC)c1c(N)n(Cc2ccccc2)c(=O)[nH]c1=O	0	-60	0	0	0
O=C1CC2(CCCC2)C(=O)N1c1ccc(S(=O)(=O)NCC2CC2)cc1Cl	0	-	0	0	0
Cc1ccc(CSc2cn(CC(=O)N3CCCC3)c3ccccc23)cc1	16µM	-	-	16µM	-
Cc1nn(C)c(C)c1CN(C)C(=O)c1cc2n(n1)C(C(F)(F)F)CC(c1cccs1)N2 (configuration not stated)	25.9µM	0	0	16.4µM	0
O=c1c(-c2ccc(Cl)cc2)nc2cnc(N3CCOCC3)nc2n1C[C@H]1CCCO1	0	-	-	0	-
O=[N+]([O-])c1cccc(-c2ccc(/C=N/NC(=S)NCc3ccco3)o2)c1	23µM	0	?	16µM	?
Cc1cc(C(=O)N2CCN(c3ccc(C(F)(F)F)cn3)CC2)c(C)o1	?	0	?	10.3µM	0
O=C(NCC(=O)N(c1ccc2c(c1)OCO2)C(C(=O)NC1CCCC1)c1ccncc1)c1ccco1 (configuration not stated)	23.1µM	0	0	23.1µM	0
COc1cc2nc(NC(=O)c3ccco3)sc(=O)c2cc1OC	?	0	?	?	0
